Source: PubChem BioAssay
Active and inactive are the calls of the source.

Test system: not listed separately
Assay: CREB reporter modulators under forskolin, primary screen, cell-based, PC12, CRE-LacZ reporter, forskolin-stimulated (AID 1146);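 further: PC12 cells with 6xCRE LacZ reporter stimulated by forskolin 10 µM; beta-galactosidase reporter signal reflecting CREB driven transcription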
Conditions: luminescence, 4.5 h, higher = more signal, called active from +8 up or from −8 down

**Q.** Which z-score does the source give for `CCOC(=O)[C@H](Cc1ccccc1)NC(=O)CCC1CC(OC(=O)NCc2cccc3ccccc23)CC2(CCCC(COC(=O)NCc3ccccc3)O2)O1` (some centres not stated) here?
**A.** 2.01 (inactive)

**Q.** For `CO[C@@H]1COC(=O)[C@@H](C)COC(=O)[C@@H](C)NC(=O)CC=C[C@@H]1C`, which z-score is on record?
**A.** -0.694 (inactive)

**Q.** For `CCOC(=O)[C@H](Cc1ccccc1)NC(=O)CCC1CC(OC(=O)NCc2ccc3c(c2)OCO3)CC2(CCCC(COC(=O)NCCC(C)C)O2)O1` (some centres not stated), which z-score is on record?
**A.** 0.0924 (inactive)

**Q.** For `COc1ccc(COC(=O)NN=C2C[C@@H](O)[C@@H](O)[C@@H]3[C@@H]4C(=O)N(C5CCCCC5)C(=O)[C@@H]4CC[C@H]23)cc1`, which z-score is on record?
**A.** -0.0264 (inactive)

**Q.** With `CCC1=NOC(CCC2CC(OC(=O)NCc3cccc4c3OCO4)CC3(CCCC(COC(=O)NCCc4ccccc4OC)O3)O2)C1` (configuration not stated) as the compound, how does the z-score read?
**A.** 0.214 (inactive)

**Q.** Which z-score does the source give for `COC(=O)CC=C[C@@H](C)[C@@H](C=NO[C@@H]1O[C@H](COC(C)=O)[C@@H](OC(C)=O)[C@H](OC(C)=O)[C@H]1OC(C)=O)NS(=O)(=O)c1ccc(C)cc1` here?
**A.** 1.02 (inactive)

**Q.** Which z-score does the source give for `CCOC(=O)[C@H](CC(C)C)NC(=O)CCC1CC(OC(=O)NCc2ccc3c(c2)OCO3)CC2(CCCC(COC(=O)NCCCN3CCCC3=O)O2)O1` (some centres not stated) here?
**A.** -0.413 (inactive)

**Q.** For `O=C1C2=CC[C@H]3C(=O)N(c4cccc(Oc5ccccc5)c4)C(=O)[C@H]3[C@H]2[C@H](O)[C@@H]2O[C@H]12`, which z-score is on record?
**A.** 19.7 (active)

**Q.** Which z-score does the source give for `COC(=O)[C@H](C)NC(=O)CCC1CC(OC(=O)NCc2ccc3c(c2)OCO3)CC2(CCCC(COC(=O)NCc3cccc(C(F)(F)F)c3)O2)O1` (some centres not stated) here?
**A.** -0.631 (inactive)

**Q.** With `CO[C@H]1COC(=O)CC=C[C@H](C)[C@@H](OC)COC(=O)[C@@H](C)NC(=O)CC=C[C@@H]1C` as the compound, how does the z-score read?
**A.** 0.123 (inactive)

Target: Streptavidin (Streptomyces avidinii) (UniProt P22629)
Sequence (P22629 whole entry, looked up): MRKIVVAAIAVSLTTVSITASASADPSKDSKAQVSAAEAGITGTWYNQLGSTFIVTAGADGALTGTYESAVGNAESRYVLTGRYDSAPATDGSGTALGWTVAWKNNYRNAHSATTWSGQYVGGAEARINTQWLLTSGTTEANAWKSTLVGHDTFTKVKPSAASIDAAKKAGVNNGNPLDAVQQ
Assay: streptavidin binders on small-molecule microarray, primary screen, artefact control for SMM compound annotation, biophysical, 635/667 nm fluorescence (AID 1147);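 further: signal reflects streptavidin binding to arrayed compounds as a control protein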
Conditions: streptavidin binding, higher = more signal

**Q.** For `CO[C@H]1COC(=O)[C@@H](Cc2ccccc2)NC(=O)[C@@H](C)COC(=O)CCC[C@@H]1C`, which composite z-score is on record?
**A.** -0.343

**Q.** With `CCOC(=O)[C@H](CC(C)C)NC(=O)CCC1CC(OC(=O)NCCc2ccc(F)cc2)CC2(CCCC(COC(=O)NCCc3ccccc3OC)O2)O1` (some centres not stated) as the compound, how does the composite z-score read?
**A.** 0.805

**Q.** For `CCc1cc2c(nc1CC)CCN(CCC(C)=NO[C@H](C)c1cn([C@H](CO)Cc3ccccc3)nn1)C2`, which composite z-score is on record?
**A.** 0.656

**Q.** Which composite z-score does the source give for `CO[C@H]1COC(=O)CC=C[C@@H](C)[C@H](NS(=O)(=O)c2ccc(C)cc2)COC(=O)CCC[C@@H]1C` here?
**A.** 0.439

**Q.** With `C=Cc1ccc([C@H]2N[C@H](C(=O)O)CC[C@@H]2C)cc1` as the compound, how does the composite z-score read?
**A.** -0.536

**Q.** With `CO[C@H]1COC(=O)[C@@H](C)COC(=O)[C@H](COCc2ccccc2)NC(=O)CC=C[C@H]1C` as the compound, how does the composite z-score read?
**A.** -0.807

**Q.** Which composite z-score does the source give for `CCOC(=O)[C@H](CC(C)C)NC(=O)CCC1CC(OC(=O)NCc2cccc3ccccc23)CC2(CCCC(COC(=O)NCCC(C)C)O2)O1` (some centres not stated) here?
**A.** -0.589

**Q.** For `CO[C@H]1COC(=O)CC=C[C@@H](C)[C@H](OC)COC(=O)[C@@H]2CCCN2C(=O)CC=C[C@@H]1C`, which composite z-score is on record?
**A.** -0.407

**Q.** For `O=C1[C@H]2[C@H]3[C@H](O)[C@H](O)CC(=NOCc4ccccc4)[C@H]3CC[C@H]2C(=O)N1Cc1ccc2c(c1)OCO2`, which composite z-score is on record?
**A.** 0.484

**Q.** Which composite z-score does the source give for `Cc1ccc(S(=O)(=O)NC(CCc2ccccc2)CC(=O)C(C)(C)C)cc1` (configuration not stated) here?
**A.** 0.191

**Q.** For `O=C1C=C[C@@H](O)[C@@H]2[C@@H]3C(=O)N(C[C@@H]4CCCO4)C(=O)[C@@H]3CC[C@@H]12`, which composite z-score is on record?
**A.** -0.029

**Q.** Which composite z-score does the source give for `CC(C)=CCCC(C)=CCON=C1C[C@@H](O)[C@@H](O)[C@@H]2[C@@H]3C(=O)N(Cc4ccccc4)C(=O)[C@@H]3CC[C@@H]12` here?
**A.** -0.0277

**Q.** For `CCOC(=O)[C@H](CC(C)C)NC(=O)CCC1CC(OC(=O)NCCc2ccc(F)cc2)CC2(CCCC(COC(=O)NCCc3ccc(Cl)cc3)O2)O1` (some centres not stated), which composite z-score is on record?
**A.** 0.645

**Q.** Which composite z-score does the source give for `CC(=O)Nc1ccc([C@@H]2N[C@H](C(=O)O)CC[C@H]2C)cc1` here?
**A.** -0.0013

**Q.** For `CCOC(=O)NN=C1C[C@@H](O)[C@@H](O)[C@@H]2[C@@H]3C(=O)N(c4cccc(Oc5ccccc5)c4)C(=O)[C@@H]3CC[C@H]12`, which composite z-score is on record?
**A.** 0.948

**Q.** With `Cc1ccc(S(=O)(=O)N[C@H]2COC(=O)CC=C[C@H](C)[C@@H](NS(=O)(=O)c3ccc(C)cc3)COC(=O)CC=C[C@@H]2C)cc1` as the compound, how does the composite z-score read?
**A.** 1.17

**Q.** Which composite z-score does the source give for `CC1O[C@H]2C3=C(C(=O)[C@@H]4O[C@@H]4[C@H]3O)[C@@H]1C1[C@@H](C)OC=C3[C@H](O)C4O[C@@H]4C(=NOCc4ccccc4)[C@]312` (some centres not stated) here?
**A.** -0.438

**Q.** Which composite z-score does the source give for `C[C@@H](c1ccccc1)N1C(=O)[C@H]2[C@H]3[C@H](O)[C@H](O)CC(=NO[C@@H]4O[C@H](CO)[C@@H](O)[C@H](O)[C@H]4O)[C@@H]3CC[C@H]2C1=O` here?
**A.** 0.238

**Q.** With `CON=C(C)CCC(=O)OC[C@H]1O[C@H](c2ccccc2)C=C[C@@H]1Oc1ccc(OC)cc1` as the compound, how does the composite z-score read?
**A.** 0.0584

**Q.** For `COC(=O)[C@H](C)NC(=O)CCC1CC(OC(=O)NCc2ccc3c(c2)OCO3)CC2(CCCC(COC(=O)NCC(c3ccccc3)c3ccccc3)O2)O1` (some centres not stated), which composite z-score is on record?
**A.** 0.693

**Q.** Which composite z-score does the source give for `COC(=O)[C@H](C)NC(=O)CCC1CC(OC(=O)NCCc2ccc(F)cc2)CC2(CCCC(COC(=O)NCCC(C)C)O2)O1` (some centres not stated) here?
**A.** 0.0943

**Q.** Which composite z-score does the source give for `O=C1[C@H]2[C@H]3[C@H](O)[C@H](O)CC(=NOCc4ccccc4)[C@@H]3CC[C@H]2C(=O)N1c1ccc(F)cc1F` here?
**A.** 0.0494

**Q.** With `CC(C)=CCCC(C)=CCON=C1C[C@@H](O)[C@@H](O)[C@@H]2[C@@H]3C(=O)N(C4CCCCC4)C(=O)[C@@H]3CC[C@@H]12` as the compound, how does the composite z-score read?
**A.** -0.0037

**Q.** Which composite z-score does the source give for `CC(C)CON=C1C[C@@H](O)[C@@H](O)[C@@H]2[C@@H]3C(=O)N(Cc4ccc5c(c4)OCO5)C(=O)[C@@H]3CC[C@H]12` here?
**A.** 1.23

**Q.** Which composite z-score does the source give for `CCOC(=O)[C@H](Cc1ccccc1)NC(=O)CCC1CC(OC(=O)NCc2ccc3c(c2)OCO3)CC2(CCCC(COC(=O)NCCc3ccccc3OC)O2)O1` (some centres not stated) here?
**A.** 1.19

**Q.** With `Cc1cc2c(c(=O)o1)[C@@H](O)[C@H]1O[C@H]1C2=O` as the compound, how does the composite z-score read?
**A.** 0.361

**Q.** With `CC(=O)O[C@H]1C2=CO[C@H](C)[C@H]3[C@H]4C5=C([C@H](O)[C@H]6O[C@H]6C5=O)[C@H](OC4C)[C@@]23C(=O)[C@@H]2O[C@@H]21` (some centres not stated) as the compound, how does the composite z-score read?
**A.** -0.458

**Q.** For `CCOC(=O)[C@H](Cc1ccccc1)NC(=O)CCC1CC(OC(=O)NCc2cccc3ccccc23)CC2(CCCC(COC(=O)NCc3ccccc3)O2)O1` (some centres not stated), which composite z-score is on record?
**A.** 0.376

**Q.** Which composite z-score does the source give for `CO[C@@H]1COC(=O)[C@@H](C)COC(=O)[C@@H](C)NC(=O)CC=C[C@@H]1C` here?
**A.** -0.457

**Q.** With `CCOC(=O)[C@H](Cc1ccccc1)NC(=O)CCC1CC(OC(=O)NCc2ccc3c(c2)OCO3)CC2(CCCC(COC(=O)NCCC(C)C)O2)O1` (some centres not stated) as the compound, how does the composite z-score read?
**A.** 0.789

**Q.** Which composite z-score does the source give for `COc1ccc(COC(=O)NN=C2C[C@@H](O)[C@@H](O)[C@@H]3[C@@H]4C(=O)N(C5CCCCC5)C(=O)[C@@H]4CC[C@H]23)cc1` here?
**A.** -0.332

**Q.** With `CCC1=NOC(CCC2CC(OC(=O)NCc3cccc4c3OCO4)CC3(CCCC(COC(=O)NCCc4ccccc4OC)O3)O2)C1` (configuration not stated) as the compound, how does the composite z-score read?
**A.** 0.72

**Q.** For `COC(=O)CC=C[C@@H](C)[C@@H](C=NO[C@@H]1O[C@H](COC(C)=O)[C@@H](OC(C)=O)[C@H](OC(C)=O)[C@H]1OC(C)=O)NS(=O)(=O)c1ccc(C)cc1`, which composite z-score is on record?
**A.** -0.909

**Q.** With `CCOC(=O)[C@H](CC(C)C)NC(=O)CCC1CC(OC(=O)NCc2ccc3c(c2)OCO3)CC2(CCCC(COC(=O)NCCCN3CCCC3=O)O2)O1` (some centres not stated) as the compound, how does the composite z-score read?
**A.** 0.657

**Q.** With `O=C1C2=CC[C@H]3C(=O)N(c4cccc(Oc5ccccc5)c4)C(=O)[C@H]3[C@H]2[C@H](O)[C@@H]2O[C@H]12` as the compound, how does the composite z-score read?
**A.** 0.284

**Q.** With `COC(=O)[C@H](C)NC(=O)CCC1CC(OC(=O)NCc2ccc3c(c2)OCO3)CC2(CCCC(COC(=O)NCc3cccc(C(F)(F)F)c3)O2)O1` (some centres not stated) as the compound, how does the composite z-score read?
**A.** 0.634

**Q.** With `CO[C@H]1COC(=O)CC=C[C@H](C)[C@@H](OC)COC(=O)[C@@H](C)NC(=O)CC=C[C@@H]1C` as the compound, how does the composite z-score read?
**A.** -0.343
